Experimental data taken from PubChem BioAssay AID687020 (Broad Institute, 2013).
In all, about 1,400 compounds went through this assay and about 100 (7.1%) were called active. The list is a sample of the results. Potency and affinity values are given separately. A number with no mark means an inactive call. How the calls were made is not given here.

Assay: Vero cell toxicity, dose response, cytotoxicity control, plate reader, cherry-pick samples (AID 687020);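 further: compounds incubated with cells for three days before luminescence read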
Conditions: Vero cells toxicity; series mostly up to 19.5 µM; activity change, negative = toxicity: at the top concentration
With `CN(C)c1cccc(C(=O)Nc2cc(C(F)(F)F)ccc2-n2cnc3ccccc32)c1` the “activity change, negative = toxicity” value was 1.15%.
In the case of `O=S1(=O)N[C@@H](Cc2ccccc2)COc2cc(N3CCOCC3)ccc21`, the “activity change, negative = toxicity” value is reported as -16.8%.
For `O=C(Cc1cccnc1)N[C@H]1CC[C@@H](CCn2cc(Cc3ccccc3)nn2)O[C@H]1CO`, the “activity change, negative = toxicity” value was 11.9%.
For `c1ccc(-c2cn(C[C@H]3CC[C@@H]([C@@H]4CC[C@H](Cn5cc(-c6ccccc6)nn5)O4)O3)nn2)cc1`, the “activity change, negative = toxicity” value was 3.79%.
In the case of `COc1ccc(NC(=O)N[C@@H]2CC[C@@H](CCNS(=O)(=O)c3cccc(Cl)c3)O[C@@H]2CO)cc1`, the “activity change, negative = toxicity” value is reported as -4.64%.
In the case of `COc1ccc(S(=O)(=O)N[C@H]2CC[C@@H](CCNC(=O)CN3CCOCC3)O[C@H]2CO)cc1`, the “activity change, negative = toxicity” value is reported as 13%.
With `O=C(OCc1ccccc1)N1CCCC2CC1c1ccccc12` (configuration not stated) the “activity change, negative = toxicity” value was -4.06%.
With `CCCCN(C(=O)c1ccc2c(c1)NC(=O)CS2)c1ccccc1` the “activity change, negative = toxicity” value was -24.6%.
With `CSCCC(NS(=O)(=O)c1cccs1)C(=O)NCc1ccccc1` (configuration not stated) the “activity change, negative = toxicity” value was -12.8%.
For `COc1ccc(C)cc1NC(=O)C(c1ccccc1)N1CCN(CC(=O)N2CCOCC2)CC1` (configuration not stated), the “activity change, negative = toxicity” value was -1.07%.
With `COc1ccc2c3c(n(C)c2c1)[C@H](CO)N(Cc1ccccc1F)CC31CCN(C(C)=O)CC1` the “activity change, negative = toxicity” value was -3.12%.
In the case of `COCCNC(=O)CCC1CCN(Cc2ccc(-c3ccccc3)cc2)CC1`, the “activity change, negative = toxicity” value is reported as 11.3%.
In the case of `CN1C(C(=O)NCc2ccc(OC(F)(F)F)cc2)CC2Cn3c(nc4ccccc43)C21` (configuration not stated), the “activity change, negative = toxicity” value is reported as -7.43%.
With `COc1cccc(CC(=O)OCC(=O)Nc2nnc(-c3ccccc3)o2)c1` the “activity change, negative = toxicity” value was 2.48%.
In the case of `COc1ccc(C(CNS(=O)(=O)c2ccc(NC(C)=O)c(OC)c2)N2CCCC2)cc1` (configuration not stated), the “activity change, negative = toxicity” value is reported as -23.7%.
With `COc1ccc(C(CNC(=O)CCNC(=O)c2ccc(Br)cc2)N2CCOCC2)cc1` (configuration not stated) the “activity change, negative = toxicity” value was -7.55%.
For `CCCCN1C(N)=NC[C@@H]1C(C)O` (some centres not stated), the “activity change, negative = toxicity” value was -16.1%.
With `O=C(COc1ccccc1)NCC(=O)N/N=C/c1ccc(Br)cc1` the “activity change, negative = toxicity” value was 3.21%.
In the case of `O=C(CCn1cncn1)N1CCCC(N2CCN(c3ccc(F)cc3)CC2)C1` (configuration not stated), the “activity change, negative = toxicity” value is reported as -15.2%.
In the case of `CCN(CC)CC(=O)N1CCCC(N2CCN(c3cccc(C(F)(F)F)c3)CC2)C1` (configuration not stated), the “activity change, negative = toxicity” value is reported as -15.9%.
For `O=C(c1cc(C2CC2)on1)N1CCCC(N2CCN(c3cccc(C(F)(F)F)c3)CC2)C1` (configuration not stated), the “activity change, negative = toxicity” value was 3.52%.
For `C[C@@H]1CCCCO[C@H](CN(C)Cc2ccc(Cl)c(Cl)c2)[C@H](C)CN([C@@H](C)CO)C(=O)c2cc(NC(=O)c3ccccc3)ccc2O1`, the “activity change, negative = toxicity” value was -5.49% [at 21 µM].
In the case of `O=C(c1ccc2nccnc2c1)N1CCN(c2ccccc2)CC1`, the “activity change, negative = toxicity” value is reported as -11.1%.
With `O=C(c1cccc(-c2cccc3nccn23)c1)N1CCOCC1` the “activity change, negative = toxicity” value was 5.83%.
With `CCCCCCCCN1C(=O)[C@H](CC(=O)NCCC(C)C)C[C@@]2(C(=O)OCC)CCCC=C12` the “activity change, negative = toxicity” value was -10.3%.
With `CCN1CCN(c2ccc(S(=O)(=O)N3CCCCC3)cc2NC(=O)c2ccc(C)c(C)c2)CC1` the “activity change, negative = toxicity” value was -1.07%.
In the case of `Cn1c(=O)n(C)c2cc(N3CCOCC3)c(NC(=O)c3ccc(F)cc3)cc21`, the “activity change, negative = toxicity” value is reported as -1.46%.
In the case of `CNC[C@@H]1OCCCC[C@H](C)Oc2ccc(NS(C)(=O)=O)cc2C(=O)N([C@@H](C)CO)C[C@@H]1C`, the “activity change, negative = toxicity” value is reported as 7.65%.
For `C=CCc1ccc(OCCCNCc2ccccc2)c(OC)c1`, the “activity change, negative = toxicity” value was 4.77%.
With `Cc1cccc(OCCCN2CCC(C(O)(c3ccccc3)c3ccccc3)CC2)c1` the “activity change, negative = toxicity” value was -11.6%.
In the case of `c1ccc(-c2ccc(OCCN3CCOCC3)cc2)cc1`, the “activity change, negative = toxicity” value is reported as -30.8%.
With `CCc1cccc(OCCN2CCCC2)c1` the “activity change, negative = toxicity” value was 7.48%.
In the case of `CN1CCN(CCOc2ccc(-c3ccccc3)cc2)CC1`, the “activity change, negative = toxicity” value is reported as -3.13%.
In the case of `COc1ccccc1CN1CCCC(N2CCN(c3ccccc3OC)CC2)C1` (configuration not stated), the “activity change, negative = toxicity” value is reported as -25.9%.
With `CCc1cc2c(=O)[nH]c(COC)nc2s1` the “activity change, negative = toxicity” value was -6.45%.
With `CN(C(=O)COC(=O)c1ccc(S(=O)(=O)N2CCOCC2)cc1)c1ccccc1` the “activity change, negative = toxicity” value was -15.2%.
For `COC(=O)[C@@H]1C[C@H]2CC[C@H](O)C[C@H]2N1Cc1ccc(C(F)(F)F)cc1`, the “activity change, negative = toxicity” value was -4.52%.
With `COc1ccc(CNC(=O)C2CC(c3ccc(C(F)(F)F)cc3)=NO2)cc1` (configuration not stated) the “activity change, negative = toxicity” value was -24.9%.
With `Nc1cccc(O)c1` the “activity change, negative = toxicity” value was -6.53%.
With `COc1cc(CNc2nccn3ccnc23)cc(OC)c1` the “activity change, negative = toxicity” value was -9.02%.
With `CCc1ccc(OCC(O)CN2CCN(c3ccccc3)CC2)cc1` (configuration not stated) the “activity change, negative = toxicity” value was -5.9%.
For `NC(=O)C1CCN(CC(O)COc2ccc(-c3ccccc3)cc2)CC1` (configuration not stated), the “activity change, negative = toxicity” value was -5.66%.
For `COCC#Cc1ccc2c(c1)O[C@@H](CN(C)C(=O)Nc1ccccc1F)[C@H](C)CN([C@@H](C)CO)S2(=O)=O`, the “activity change, negative = toxicity” value was 0.743%.
In the case of `C[C@H]1CN([C@@H](C)CO)C(=O)Cc2cc(NC(=O)CCCCCC(=O)Nc3ccccc3N)ccc2O[C@H]1CN(C)Cc1ccc(C(F)(F)F)cc1`, the “activity change, negative = toxicity” value is reported as 1.41% [at 21 µM].
For `CC1(C(=O)NS(=O)(=O)c2ccccc2C(F)(F)F)CCN1C(=O)CCc1ccccc1` (configuration not stated), the “activity change, negative = toxicity” value was -2.6%.
In the case of `O=C(NNc1c(F)c(F)cc(F)c1F)C1CCN(S(=O)(=O)c2ccccc2F)CC1`, the “activity change, negative = toxicity” value is reported as -10.5%.
With `C[C@H](CO)N1C[C@H](C)[C@H](CN(C)C(=O)Nc2cccc3ccccc23)OCCCC[C@H](C)Oc2ccc(NS(=O)(=O)c3cn(C)cn3)cc2C1=O` the “activity change, negative = toxicity” value was 0.574%.
